This note sets out measurements from PubChem BioAssay (NCI).

The structures appear in SMILES notation. The panel holds about 79,000 compounds, 15% with a hit somewhere; the sample as a whole holds those more often. A number with no mark means an inactive call. Activity calls are given as the source filed them. Rule as the data show it: active = growth inhibition above about 70%; inactive = the rest.

Assay [1] can be described thus: NCI Yeast Anticancer Drug Screen. Data for the rad50 strain (AID 155).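 Also: 0% = growth of vehicle-only cultures of the same strain.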 The settings on record: S. cerevisiae rad50 strain growth inhibition; at 50.0 µM; active compounds read high. Summed up:
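Genetically altered yeast (DNA repair pathway); compound treatment; growth inhibition vs vehicle ctrl.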

The nature of assay [2]: NCI Yeast Anticancer Drug Screen. Data for the mec2-1 strain (AID 157). The settings on record: S. cerevisiae mec2-1 strain, at 50.0 µM, active compounds read high. Summed up: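 Test agents were screened against the mec2-1 yeast strain, with defined DNA repair or cell cycle alteration. Growth was scored as inhibition against vehicle-only controls.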
Assay [3] is described as follows: NCI Yeast Anticancer Drug Screen. Data for the sgs1 mgt1 strain (AID 161).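 Also: 0% = growth of cultures given vehicle only.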 The settings on record: S. cerevisiae sgs1 mgt1 strain, at 50.0 µM, active compounds read high. The procedure, abridged: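 Test agents were incubated with a DNA-repair-mutant yeast strain. Growth was then read and compared against vehicle-treated controls.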
The nature of assay [4]: NCI Yeast Anticancer Drug Screen. Data for the cln2 rad14 strain (AID 165).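 Also: 0% = growth equal to vehicle treated cultures.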 The settings on record: S. cerevisiae cln2 rad14 strain, at 50.0 µM, active compounds read high. The procedure, abridged:
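Growth of compound-exposed yeast (cln2 rad14 genotype) measured and expressed as inhibition relative to vehicle.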

Assay [5] can be described thus: NCI Yeast Anticancer Drug Screen. Data for the bub3 strain (AID 167). The settings on record: S. cerevisiae bub3 mutant strain, at 50.0 µM, active compounds read high. Summed up:
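Yeast carrying a defined mutation is treated with each compound, and growth is compared with that of vehicle-exposed cells to give inhibition.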

Assay [6] is described as follows: NCI Yeast Anticancer Drug Screen. Data for the mlh1 rad18 strain (AID 175). The settings on record: S. cerevisiae mlh1 rad18 strain growth inhibition; at 50.0 µM; active compounds read high. The procedure, abridged:
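In this whole-cell yeast screen, a strain with altered DNA damage repair is challenged with compound, and its growth is measured against matched vehicle-treated controls.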

In the case of `O=[N+]([O-])c1ccc(N/N=C\C2C=CCCC2)c([N+](=O)[O-])c1` (stereo unspecified), the growth inhibition in assay [1] was -13.2%; in assay [2] it was -0.1%; in assay [3], -5.65%; in assay [4], -31.8%; in assay [5] it was -1.05%; in assay [6] it was -19.9%.

For `CN(C)Cc1cc(C(=O)O)ccc1O`, the growth inhibition in assay [1] was 10.1%; in assay [2] it was 13.1%; in assay [3] it was 9.45%; in assay [4] it was -29%; in assay [5], 2.85%; in assay [6] it was -0.75%.

In the case of `OC(Cc1ccccc1)CN1CCN(c2ccccc2)CC1` (stereo unspecified), the growth inhibition is 10.4% in assay [1]; 4% in assay [2]; 8% in assay [3]; 17.1% in assay [4]; 8.05% in assay [5]; 4.05% in assay [6].

As for `O=C(O)c1cncc(-c2ccccc2)c1`, the growth inhibition in assay [1] is 38.2%; in assay [2] it was 30.7%; in assay [3], 23.4%; in assay [4], 14.1%; in assay [5] it was 3%; in assay [6], 26%.

As for `O=C(c1ccccc1)c1ccccc1O`, the growth inhibition in assay [1] was -16.6%; in assay [2] it was -10.7%; in assay [3] it was 11.4%; in assay [4], 6.95%; in assay [5] it was 10.7%; in assay [6] it was 2.9%.

Take `O=C(Nc1ccc([N+](=O)[O-])cc1)OC1CCS(=O)(=O)C1` (stereo unspecified): the growth inhibition was -0.2% in assay [1]; 6.15% in assay [2]; -3.65% in assay [3]; 13.7% in assay [4]; 8.6% in assay [5]; -1.65% in assay [6].

With `COc1nc(N)c(NC(C)=O)c(=O)n1C`, the growth inhibition in assay [1] is 3.9%; in assay [2], -19.2%; in assay [3] it was -21.4%; in assay [4], -4.3%; in assay [5], -22.6%; in assay [6] it was 9%.

Take `Nc1ncnc(N)c1NC(=O)c1ccccc1`: the growth inhibition is -16.4% in assay [1]; -19.6% in assay [2]; -24.4% in assay [3]; -21.4% in assay [4]; 3.25% in assay [5]; 14.6% in assay [6].

Consider `Cc1ccc(C2OC(N)=C(O)C2=O)cc1` (stereo unspecified), for which the growth inhibition is -43% in assay [1]; 10.2% in assay [2]; -4% in assay [3]; -26.4% in assay [4]; 1.85% in assay [5]; 9.5% in assay [6].

Take `CC12CC3CC(C1)CC(NCCO)(C3)C2`: the growth inhibition is -0.8% in assay [1]; -13.7% in assay [2]; -14.3% in assay [3]; -83.7% in assay [4]; -5.45% in assay [5]; -4.35% in assay [6].

Consider `O=C(N/N=C(\C1=Nc2ccc(Cl)cc2NC1O)C(O)/C=C/c1ccccc1)c1ccncc1` (stereo unspecified), for which the growth inhibition is 17.6% in assay [1]; 3.95% in assay [2]; -8.8% in assay [3]; -20.7% in assay [4]; -4% in assay [5]; 7.7% in assay [6].

Take `CCCCCCCCCCCCCC(=O)CC`: the growth inhibition in assay [1] is 56.3%; in assay [2], -3.35%; in assay [3], 17.9%; in assay [4], 19.1%; in assay [5] it was 12.4%; in assay [6] it was 21.9%.

`COc1cccc(NC(=O)N/C(=C/c2ccc(N(CCC#N)CCC#N)cc2)NC(=O)c2cc([N+](=O)[O-])ccc2Cl)c1`: the growth inhibition in assay [1] is 30.8%; in assay [2] it was 16%; in assay [3] it was -3.15%; in assay [4] it was -10.1%; in assay [5], -6.8%; in assay [6], 36.5%.

As to `CC1CCCN(N=Nc2ccc(Br)cc2-c2nc(N)c3cc(Br)ccc3n2)C1` (stereo unspecified), the growth inhibition is 99.2% (active) in assay [1]; 99.2% (active) in assay [2]; 99.5% (active) in assay [3]; 98.2% (active) in assay [4]; 99% (active) in assay [5]; 99% (active) in assay [6].

For `Cc1cccc(C2ON=C(c3ccccc3)N2C23CC4CC(CC(C4)C2)C3)c1` (stereo unspecified), the growth inhibition in assay [1] was -20.8%; in assay [2], -0.35%; in assay [3], -22.1%; in assay [4] it was -2.45%; in assay [5], 0.75%; in assay [6], -33.5%.

Regarding `COC1OC(CCl)C(Cl)C(OC)C1OC` (stereo unspecified), the growth inhibition was -9.1% in assay [1]; -1.1% in assay [2]; 5.6% in assay [3]; -1.5% in assay [4]; -2.5% in assay [5]; 14.4% in assay [6].

Turning to `CSC#CC(Sc1c(Cl)c(Cl)c(Cl)c(Cl)c1Cl)=C(Sc1c(Cl)c(Cl)c(Cl)c(Cl)c1Cl)Sc1c(Cl)c(Cl)c(Cl)c(Cl)c1Cl`, the growth inhibition was 2.55% in assay [1]; -0.8% in assay [2]; -1.7% in assay [3]; -3.6% in assay [4]; -0.6% in assay [5]; -15.5% in assay [6].

As for `Cc1ccc(C(=O)OC2CCCC2)cc1`, the growth inhibition in assay [1] was 7.85%; in assay [2] it was -0.7%; in assay [3] it was 0.85%; in assay [4] it was -7.7%; in assay [5], -15.7%; in assay [6] it was 4.1%.

Turning to `CCOc1cc2c(cc1C(CC)c1ccccc1)OCO2` (stereo unspecified), the growth inhibition in assay [1] was 6.75%; in assay [2] it was 12.6%; in assay [3], 9.75%; in assay [4] it was 3%; in assay [5], 17.6%; in assay [6], 14.7%.

Regarding `COC(=O)Nc1c2c(nc3ccccc13)-c1ccccc1C(C)(C)C2OC` (stereo unspecified), the growth inhibition in assay [1] is 49.5%; in assay [2] it was 12.6%; in assay [3], 58.1%; in assay [4], -7.7%; in assay [5], 84% (active); in assay [6] it was 67%.

`C[N+]1(C)C2CC(=O)CC1C1CC12` (stereo unspecified): the growth inhibition in assay [1] is -10.2%; in assay [2], 7.4%; in assay [3], 4.55%; in assay [4] it was -2.15%; in assay [5], 12.1%; in assay [6] it was -16%.
